Test results: ChEMBL document CHEMBL3988442, “University of Dundee, Small-Polar-MMV Screening Library” (2021)
In all, about 69,000 compounds went through this assay and about 950 (1.4%) showed an effect of 50% or more. The full list was thinned out, with strong results kept by preference.

System: Mycobacterium tuberculosis
Test: Cornell M. t heat shock assay; note: in the data most compounds retested in dose-response had high values
Assay type: functional, organism-based
Design: dose or concentration left out as unconfirmed

| Compound | Percent Effect |
| --- | --- |
| CCCS(=O)(=O)N1C[C@@H](OCc2ccncc2)[C@H]2OCCC[C@H]21.O=C(O)C(F)(F)F | -14.14% |
| Cc1nocc1C(=O)N1CCOC2(COCCN(C(C)C)C2)C1.O=C(O)C(F)(F)F (centres undefined) | 1.76% |
| COCCN(Cc1sccc1C)Cc1nccn1CCOC | -20.4% |
| CSCC(=O)Nc1nccn1Cc1ccc(Br)cc1 | 103.2% |
| Cc1ccsc1C1CCCCCN1Cc1cn(C)nc1C (centres undefined) | 17.22% |
| CCOC(=O)CSc1nnc([C@@H](N)C(C)C)o1.Cl | -3.757% |
| Cc1cccnc1N1CC2(CCN(Cc3cnn(C)c3)C2)C1.O=C(O)C(F)(F)F.O=C(O)C(F)(F)F | -17.77% |
| O=C(NC[C@]12COC[C@H]1CN(Cc1cccnc1)C2)C1CCC1.O=C(O)C(F)(F)F.O=C(O)C(F)(F)F | 24.22% |
| CN1[C@H]2CC[C@@H]1CN(C(=O)c1ccc(-c3ccccc3)[nH]1)CC2 | 5.823% |
| Cc1cc(CN2CCC(CNC(=O)Cc3ccc(F)cc3)C2)[nH]n1 (centres undefined) | -9.663% |
| Cc1n[nH]c(C)c1CCC(=O)N[C@@H]1CCC[C@@H](Oc2ccccc2)[C@@H]1O | -15.12% |
| CC(C)Cn1ccnc1CNC(=O)NC(C)c1nccs1 (centres undefined) | 55.14% |
| Cc1csc(NC(=O)Cn2nc(C)ccc2=O)n1 | -1.06% |
| COc1ccc(CN2CCCC(N3CCCC3)C2)cc1Cn1cncn1 (centres undefined) | -42.58% |
| CCOCC(=O)Nc1nccn1Cc1ccc(Br)cc1 | 106.8% |
| CCN1Cc2cc(OC)ccc2N(CC(C)(C)O)CCC1=O | -11.62% |
| COCCN1C[C@H]2CC[C@@H]1CN(CC(=O)Nc1ccn(C)n1)C2 | -13.49% |
| CN1CCN(C(=O)c2cnsn2)c2ccc(F)cc21 | 82.14% |
| CN(Cc1nc2ccccc2c(=O)[nH]1)C[C@@H]1CCCN2CCCC[C@H]12 | 44.63% |
| CN(C)c1nccc(N2CCO[C@H]3CN(Cc4nccn4C)C[C@H]32)n1.O=C(O)C(F)(F)F | -13.16% |

| Compound | Percent Effect |
| --- | --- |
| CCn1ccnc1CNCC1CCCN1c1cccnn1 (centres undefined) | 2.735% |
| O=C(c1cccnc1O)N1CCN(CCc2cccs2)CC1 | 3.025% |
| COc1ncc(-c2ccc(O)cc2)c(OC)n1 | -3.595% |
| Cc1cccc(NC(=O)N2CCCn3cnc(CN(C)C(C)C)c3C2)c1.O=C(O)C(F)(F)F | -43.51% |
| CCCc1cncnc1N1CCC(NCc2ccc(O)cc2)CC1 | -4.464% |
| O=C(O)C(F)(F)F.O=C(O)C(F)(F)F.O=C(O)C(F)(F)F.c1cncc(CN2CCCn3nnc(CN4CCCC4)c3C2)c1 | -36.4% |
| Cc1nc(-n2nc(C3CC3)cc2NC(=O)C(C)C)[nH]c(=O)c1C | 96.45% |
| FC(F)(F)c1ccc2nc([C@H]3CCN(C4CCCCC4)C3)[nH]c2c1 | 60.59% |
| Cc1nc(C(=O)NCc2ccccn2)cc(C2CCCN2)n1 (centres undefined) | 45.77% |
| CC1(C)CN(Cc2c[nH]c(CC3CCCC3)n2)CC[C@]1(C)O | 10.2% |
| O=C(CC1CC1)N1CCc2ncc(CN3CCOCC3)n2CC1.O=C(O)C(F)(F)F | 2.118% |
| COc1cccc2sc(N3CCN(C(=O)c4cc(C)on4)CC3)nc12 | 101.6% |
| CC(CNS(N)(=O)=O)Oc1cccc(Cl)c1 (centres undefined) | -31.66% |
| CCCC(=O)N1CCCC(c2cc3cccnc3c(O)n2)C1 (centres undefined) | -27.54% |
| Cc1cc(C)n(C2CN(Cc3nc4cc(Cl)ccc4n3C)C2)n1 | 97.92% |
| Cc1c(NCc2ccc(C#N)cc2)cccc1S(=O)(=O)NC1CC1 | 50.41% |
| Cc1ccc2c(c1)C(NCc1nnc3n1CCCCC3)CCCO2 (centres undefined) | -13.54% |
| COCCC(=O)N1CCOCC2(CCN(Cc3cccs3)C2)C1.O=C(O)C(F)(F)F (centres undefined) | -16.95% |
| Cc1noc(NC(=O)c2ccc(C)c(F)c2)n1 | 105.5% |
| Cc1cnc(N2CCC3(CCCN3C(=O)c3ccco3)CC2)nc1.O=C(O)C(F)(F)F | 2.375% |

| Compound | Percent Effect |
| --- | --- |
| COCCN1CCc2c(cnc(-c3ccccc3)c2C(=O)O)C1.O=C(O)C(F)(F)F | -9.252% |
| CN(C)CC(=O)N1CCC2(CCc3ccc(-c4ccncc4)cc32)CC1.O=C(O)C(F)(F)F.O=C(O)C(F)(F)F | -52.11% |
| COCCNC(=O)[C@@H]1C[C@@H]2CCN(c3ncccn3)C[C@H]2O1.O=C(O)C(F)(F)F | -37.39% |
| Cc1noc(C)c1CN1C[C@H]2CN(Cc3cccc(F)c3)C[C@H]2C1.O=C(O)C(F)(F)F.O=C(O)C(F)(F)F | 1.076% |
| COCCn1cncc1CN1CCCC(C(=O)Cc2ccccc2)C1 (centres undefined) | 2.668% |
| CN(C)[C@@H]1CCN(C(=O)Cc2cccs2)[C@H]1Cc1ccncc1.O=C(O)C(F)(F)F.O=C(O)C(F)(F)F | -5.714% |
| O=C(CCNC1(c2nccs2)CCCC1)N1CCOCC1 | -14.8% |
| COC(=O)N1CCC(Nc2cccc(F)c2C(C)=O)CC1 | 5.265% |
| Cc1nnc(N2CC[C@H]3O[C@H](C(=O)NCc4ccccn4)CC[C@H]32)s1.O=C(O)C(F)(F)F.O=C(O)C(F)(F)F | -4.989% |
| CO[C@@H]1CCN(S(=O)(=O)c2cccnc2)[C@@H]2CN(CC3CC3)C[C@@H]21.O=C(O)C(F)(F)F.O=C(O)C(F)(F)F | -1.199% |
| O=C(O)C(F)(F)F.c1csc(CN2CCn3c(Cn4cncn4)cnc3C2)n1 | -82.66% |
| CS(=O)(=O)CC(=O)N1C[C@@H]2CN(Cc3ccoc3)CCO[C@@H]2C1 | -0.05269% |
| CNCC(=O)N1CCCC1c1n[nH]cc1-c1ccccc1F.Cl (centres undefined) | -23.25% |
| Cc1nc(C)n(CC2CCCN2Cc2cn3ccsc3n2)n1 (centres undefined) | 52.44% |
| O=S(=O)(N1CCOCC1)N1CCCC(c2ccccn2)C1 (centres undefined) | -20.74% |
| CN(CCC(O)c1ccccc1)Cc1nc(-c2ccccc2)no1 (centres undefined) | 28.98% |
| O=C(O)C(F)(F)F.O=C(O)C(F)(F)F.c1cncc(OCC2CN(Cc3ccsc3)Cc3nccn3C2)c1 (centres undefined) | -18.26% |
| O=C(NC1CC1)c1ccc2ccc(N3CCN(CC4CC4)CC3)n2c1 | 38.85% |
| O=S(=O)(c1ccc2c(c1)OCCO2)N1CCc2ccccc2C1 | -4.595% |
